Results: publication PMC7862700, “An all-to-all approach to the identification of sequence-specific readers for epigenetic DNA modifications on cytosine”

Columns and labels:
Assay in all cases: DAPPL (digital affinity profiling via proximity ligation, sequencing); 10 mM Tris-HCl pH 7.5, 50 mM NaCl, 1 mM DTT, 4% glycerol, room temperature, 30 min; GST-TFs on glutathione beads, 16-mer random dsDNA library, 0.1% formaldehyde crosslink after washing; high values mean tight binding
HSF1 = HSF1 (Homo sapiens, UniProt Q00613 1-529); conditions: protein: recombinant; tags: N-terminal GST; chain copies: 3; dsDNA, one strand shown
Sequence of HSF1 (Q00613 whole entry, the tested form may be a part): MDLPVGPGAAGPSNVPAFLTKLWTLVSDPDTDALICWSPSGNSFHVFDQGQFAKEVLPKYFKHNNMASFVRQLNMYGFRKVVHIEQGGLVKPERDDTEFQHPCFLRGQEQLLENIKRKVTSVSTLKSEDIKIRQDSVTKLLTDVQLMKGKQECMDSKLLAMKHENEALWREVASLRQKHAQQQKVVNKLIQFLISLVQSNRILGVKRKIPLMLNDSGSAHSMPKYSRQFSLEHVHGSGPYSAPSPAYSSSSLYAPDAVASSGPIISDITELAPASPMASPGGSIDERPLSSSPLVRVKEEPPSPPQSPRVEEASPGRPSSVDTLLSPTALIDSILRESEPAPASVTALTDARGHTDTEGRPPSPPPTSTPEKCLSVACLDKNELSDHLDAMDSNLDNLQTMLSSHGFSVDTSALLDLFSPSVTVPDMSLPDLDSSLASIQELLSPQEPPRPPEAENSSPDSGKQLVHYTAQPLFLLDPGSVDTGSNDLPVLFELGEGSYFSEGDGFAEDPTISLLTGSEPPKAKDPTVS
Procedure, shortened: (§1)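 In yeast, human transcription factors were expressed with a GST fusion, then pulled down on glutathione beads and given DNA barcodes. Pooled with a tag-only sample, they were exposed to 200 nmole of a 16-mer random double-stranded DNA library (Tris/NaCl/DTT/glycerol buffer, room temperature, 30 min), washed, crosslinked with 0.1% formaldehyde, proximity-ligated using BsaI/T4 ligase for 1 h at 37 °C, PCR-amplified and read on an Illumina NextSeq500. Each hexamer's frequency of reads for a factor, divided by the matching frequency for the tag-only sample, gives the binding signal.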

SPIC = target: T1, SPIC (Homo sapiens, UniProt Q8N5J4 1-248); conditions: protein: recombinant; tags: N-terminal GST; dsDNA, one strand shown
T1 sequence: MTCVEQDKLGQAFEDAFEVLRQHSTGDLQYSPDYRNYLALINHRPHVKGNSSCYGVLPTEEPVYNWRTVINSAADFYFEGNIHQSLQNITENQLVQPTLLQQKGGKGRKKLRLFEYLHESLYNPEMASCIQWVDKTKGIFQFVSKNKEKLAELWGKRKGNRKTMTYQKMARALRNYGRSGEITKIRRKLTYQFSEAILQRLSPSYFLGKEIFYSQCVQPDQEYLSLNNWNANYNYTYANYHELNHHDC
Procedure, shortened: as §1

ELK4 = target: T2, ELK4 (Homo sapiens, UniProt P28324-2 1-405); conditions: protein: recombinant; tags: N-terminal GST; dsDNA, one strand shown
T2 sequence: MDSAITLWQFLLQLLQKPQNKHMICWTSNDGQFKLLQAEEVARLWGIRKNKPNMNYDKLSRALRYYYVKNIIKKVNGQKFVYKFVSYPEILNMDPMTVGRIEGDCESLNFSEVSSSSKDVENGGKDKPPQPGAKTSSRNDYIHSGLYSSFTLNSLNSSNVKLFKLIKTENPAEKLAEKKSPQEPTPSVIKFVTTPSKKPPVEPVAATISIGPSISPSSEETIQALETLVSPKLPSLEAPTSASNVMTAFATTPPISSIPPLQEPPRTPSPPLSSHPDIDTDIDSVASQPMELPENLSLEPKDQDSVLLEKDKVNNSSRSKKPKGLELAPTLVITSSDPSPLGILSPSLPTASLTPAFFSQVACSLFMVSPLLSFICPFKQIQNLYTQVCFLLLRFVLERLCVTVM
Procedure, shortened: as §1

ETV2 = target: T3, ETV2 (Homo sapiens, UniProt O00321 1-342); conditions: protein: recombinant; tags: N-terminal GST; dsDNA, one strand shown
T3 sequence: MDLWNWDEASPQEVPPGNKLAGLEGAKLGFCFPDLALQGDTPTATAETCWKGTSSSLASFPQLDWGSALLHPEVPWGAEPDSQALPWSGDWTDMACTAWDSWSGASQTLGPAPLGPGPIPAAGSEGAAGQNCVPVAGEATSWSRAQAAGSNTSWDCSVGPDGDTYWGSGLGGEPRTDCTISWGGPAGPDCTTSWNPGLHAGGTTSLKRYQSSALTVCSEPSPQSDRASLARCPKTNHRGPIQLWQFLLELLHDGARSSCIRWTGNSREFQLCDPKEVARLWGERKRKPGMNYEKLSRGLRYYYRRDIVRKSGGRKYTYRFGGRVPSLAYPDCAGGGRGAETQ
Procedure, shortened: as §1

ELK1 = target: T4, ELK1 (Homo sapiens, UniProt P19419 1-428); conditions: protein: recombinant; tags: N-terminal GST; dsDNA, one strand shown
T4 sequence: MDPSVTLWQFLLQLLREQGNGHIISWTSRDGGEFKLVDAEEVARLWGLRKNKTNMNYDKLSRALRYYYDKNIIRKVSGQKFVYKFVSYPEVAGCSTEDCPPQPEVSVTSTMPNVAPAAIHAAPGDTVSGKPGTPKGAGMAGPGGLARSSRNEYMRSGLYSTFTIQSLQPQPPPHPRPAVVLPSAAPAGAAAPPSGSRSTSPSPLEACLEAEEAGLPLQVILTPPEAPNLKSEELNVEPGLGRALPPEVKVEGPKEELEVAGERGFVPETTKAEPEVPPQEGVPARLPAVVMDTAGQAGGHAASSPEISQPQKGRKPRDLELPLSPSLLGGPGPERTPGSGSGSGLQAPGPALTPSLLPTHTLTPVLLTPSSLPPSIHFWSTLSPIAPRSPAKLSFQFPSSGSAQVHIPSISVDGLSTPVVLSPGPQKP
Procedure, shortened: as §1

ERG = target: T5, ERG (Homo sapiens, UniProt P11308 1-479); conditions: protein: recombinant; tags: N-terminal GST; dsDNA, one strand shown
T5 sequence: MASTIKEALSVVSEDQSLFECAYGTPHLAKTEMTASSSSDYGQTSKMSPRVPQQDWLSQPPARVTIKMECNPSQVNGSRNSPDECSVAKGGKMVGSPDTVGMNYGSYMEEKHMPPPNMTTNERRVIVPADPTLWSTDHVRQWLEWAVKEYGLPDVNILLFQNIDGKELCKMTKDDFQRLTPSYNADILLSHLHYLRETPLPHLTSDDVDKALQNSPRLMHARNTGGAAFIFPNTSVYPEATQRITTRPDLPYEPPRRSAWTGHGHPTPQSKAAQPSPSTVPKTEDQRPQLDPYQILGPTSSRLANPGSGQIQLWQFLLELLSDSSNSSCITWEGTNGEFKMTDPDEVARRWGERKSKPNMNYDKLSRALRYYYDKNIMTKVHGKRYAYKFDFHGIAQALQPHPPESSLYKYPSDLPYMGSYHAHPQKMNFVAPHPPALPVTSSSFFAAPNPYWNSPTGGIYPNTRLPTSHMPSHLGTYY
Procedure, shortened: as §1

SPI1 = SPI1 (Homo sapiens, UniProt P17947 1-270); conditions: protein: recombinant; tags: N-terminal GST; dsDNA, one strand shown
Procedure, shortened: as §1

CRX = CRX (Homo sapiens, UniProt O43186 1-299); conditions: protein: recombinant; tags: N-terminal GST; dsDNA, one strand shown
Sequence of CRX (O43186 whole entry): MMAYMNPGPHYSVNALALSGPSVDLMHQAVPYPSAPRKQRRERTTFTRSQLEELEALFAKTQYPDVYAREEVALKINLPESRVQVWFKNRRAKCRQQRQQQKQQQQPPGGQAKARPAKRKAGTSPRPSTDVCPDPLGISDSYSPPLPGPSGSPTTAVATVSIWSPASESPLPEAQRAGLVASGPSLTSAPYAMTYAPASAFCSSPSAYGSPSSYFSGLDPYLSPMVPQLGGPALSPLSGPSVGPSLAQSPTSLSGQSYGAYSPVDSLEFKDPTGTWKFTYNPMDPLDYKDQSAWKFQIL
Procedure, shortened: as §1

ERF = target: T6, ERF (Homo sapiens, UniProt P50548 1-548); conditions: protein: recombinant; tags: N-terminal GST; dsDNA, one strand shown
T6 sequence: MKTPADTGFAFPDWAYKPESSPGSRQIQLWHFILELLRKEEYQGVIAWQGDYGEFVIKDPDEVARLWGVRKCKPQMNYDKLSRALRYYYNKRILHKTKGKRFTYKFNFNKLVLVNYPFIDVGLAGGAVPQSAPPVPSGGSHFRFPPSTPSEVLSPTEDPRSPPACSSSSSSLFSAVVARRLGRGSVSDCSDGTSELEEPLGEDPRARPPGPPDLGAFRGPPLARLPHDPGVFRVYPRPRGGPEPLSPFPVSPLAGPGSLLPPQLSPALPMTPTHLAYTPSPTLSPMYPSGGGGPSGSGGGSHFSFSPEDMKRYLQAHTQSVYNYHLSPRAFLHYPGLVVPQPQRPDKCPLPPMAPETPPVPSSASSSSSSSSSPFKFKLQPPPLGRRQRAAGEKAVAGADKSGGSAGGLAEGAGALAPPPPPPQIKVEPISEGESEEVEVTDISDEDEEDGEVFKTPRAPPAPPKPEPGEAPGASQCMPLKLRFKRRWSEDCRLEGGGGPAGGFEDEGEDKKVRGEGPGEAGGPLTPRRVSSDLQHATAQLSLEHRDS
Procedure, shortened: as §1

ETV3L = target: T7, ETV3L (Homo sapiens, UniProt Q6ZN32 1-361); conditions: protein: recombinant; tags: N-terminal GST; dsDNA, one strand shown
T7 sequence: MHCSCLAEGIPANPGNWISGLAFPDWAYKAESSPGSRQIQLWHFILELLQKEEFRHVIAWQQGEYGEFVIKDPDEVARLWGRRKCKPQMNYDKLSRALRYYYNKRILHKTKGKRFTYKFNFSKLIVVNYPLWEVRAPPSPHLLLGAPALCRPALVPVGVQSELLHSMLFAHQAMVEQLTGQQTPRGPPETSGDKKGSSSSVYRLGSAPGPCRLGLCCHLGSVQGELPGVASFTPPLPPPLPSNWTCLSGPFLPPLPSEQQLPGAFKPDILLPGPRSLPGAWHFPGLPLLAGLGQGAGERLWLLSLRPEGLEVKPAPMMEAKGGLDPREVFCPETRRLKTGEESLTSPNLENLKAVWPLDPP
Procedure, shortened: as §1

ELF5 = target: T8, ELF5 (Homo sapiens, UniProt Q9UKW6-2 1-255); conditions: protein: recombinant; tags: N-terminal GST; dsDNA, one strand shown
T8 sequence: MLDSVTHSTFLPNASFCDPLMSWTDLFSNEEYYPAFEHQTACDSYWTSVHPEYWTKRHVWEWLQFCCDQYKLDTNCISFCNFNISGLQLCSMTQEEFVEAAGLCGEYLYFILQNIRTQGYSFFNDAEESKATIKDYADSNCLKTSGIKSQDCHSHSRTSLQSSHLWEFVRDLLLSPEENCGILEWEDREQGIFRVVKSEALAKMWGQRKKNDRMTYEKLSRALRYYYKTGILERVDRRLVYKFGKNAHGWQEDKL
Procedure, shortened: as §1

ETV3 = target: T9, ETV3 (Homo sapiens, UniProt P41162-2 1-143); conditions: protein: recombinant; tags: N-terminal GST; dsDNA, one strand shown
T9 sequence: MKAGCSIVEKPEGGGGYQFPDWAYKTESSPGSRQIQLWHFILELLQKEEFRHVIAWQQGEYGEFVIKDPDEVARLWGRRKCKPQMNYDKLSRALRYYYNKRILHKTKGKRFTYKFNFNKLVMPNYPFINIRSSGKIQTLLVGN
Procedure, shortened: as §1

ETV6 = ETV6 (Homo sapiens, UniProt P41212 1-452); conditions: protein: recombinant; tags: N-terminal GST; dsDNA, one strand shown
Sequence of ETV6 (P41212 whole entry): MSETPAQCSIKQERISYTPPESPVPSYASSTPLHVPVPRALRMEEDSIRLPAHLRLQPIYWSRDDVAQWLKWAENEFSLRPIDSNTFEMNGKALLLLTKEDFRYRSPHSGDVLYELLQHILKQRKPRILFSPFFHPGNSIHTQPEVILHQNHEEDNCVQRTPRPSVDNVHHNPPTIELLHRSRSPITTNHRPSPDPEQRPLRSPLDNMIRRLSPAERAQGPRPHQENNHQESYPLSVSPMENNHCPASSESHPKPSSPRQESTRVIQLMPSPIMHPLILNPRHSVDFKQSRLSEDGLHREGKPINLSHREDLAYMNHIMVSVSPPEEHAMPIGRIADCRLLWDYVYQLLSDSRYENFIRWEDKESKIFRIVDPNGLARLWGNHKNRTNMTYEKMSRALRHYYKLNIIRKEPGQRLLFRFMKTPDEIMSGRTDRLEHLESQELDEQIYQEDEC
Procedure, shortened: as §1

ELF1 = ELF1 (Homo sapiens, UniProt P32519 1-619); conditions: protein: recombinant; tags: N-terminal GST; dsDNA, one strand shown
Sequence of ELF1 (P32519 whole entry): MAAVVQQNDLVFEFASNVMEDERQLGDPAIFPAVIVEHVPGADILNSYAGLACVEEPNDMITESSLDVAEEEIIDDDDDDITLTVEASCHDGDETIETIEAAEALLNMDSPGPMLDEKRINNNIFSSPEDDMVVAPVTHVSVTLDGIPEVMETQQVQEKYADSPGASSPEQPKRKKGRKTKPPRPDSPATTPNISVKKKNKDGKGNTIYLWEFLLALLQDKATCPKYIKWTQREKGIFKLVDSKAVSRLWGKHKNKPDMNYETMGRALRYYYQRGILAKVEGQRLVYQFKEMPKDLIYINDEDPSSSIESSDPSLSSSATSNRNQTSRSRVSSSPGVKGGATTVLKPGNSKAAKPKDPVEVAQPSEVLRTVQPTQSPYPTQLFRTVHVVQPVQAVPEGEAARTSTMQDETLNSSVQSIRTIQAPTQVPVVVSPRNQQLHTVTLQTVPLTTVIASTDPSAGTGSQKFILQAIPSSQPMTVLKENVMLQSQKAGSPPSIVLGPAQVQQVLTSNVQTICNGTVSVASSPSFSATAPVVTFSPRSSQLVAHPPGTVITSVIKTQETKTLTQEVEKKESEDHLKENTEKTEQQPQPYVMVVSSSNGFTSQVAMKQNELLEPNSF
Procedure, shortened: as §1

SPIB = SPIB (Homo sapiens, UniProt Q01892 1-262); conditions: protein: recombinant; tags: N-terminal GST; dsDNA, one strand shown
Sequence of SPIB (Q01892 whole entry): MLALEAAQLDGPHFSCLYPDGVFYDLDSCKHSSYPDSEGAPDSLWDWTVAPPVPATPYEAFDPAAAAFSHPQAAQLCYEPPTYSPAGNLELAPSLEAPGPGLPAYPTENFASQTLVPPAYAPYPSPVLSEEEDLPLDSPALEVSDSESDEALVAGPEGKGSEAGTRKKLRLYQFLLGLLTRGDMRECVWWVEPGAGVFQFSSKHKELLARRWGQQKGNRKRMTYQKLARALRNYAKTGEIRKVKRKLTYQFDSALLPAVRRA
Procedure, shortened: as §1

ELF4 = ELF4 (Homo sapiens, UniProt Q99607 1-663); conditions: protein: recombinant; tags: N-terminal GST; dsDNA, one strand shown
Sequence of ELF4 (Q99607 whole entry): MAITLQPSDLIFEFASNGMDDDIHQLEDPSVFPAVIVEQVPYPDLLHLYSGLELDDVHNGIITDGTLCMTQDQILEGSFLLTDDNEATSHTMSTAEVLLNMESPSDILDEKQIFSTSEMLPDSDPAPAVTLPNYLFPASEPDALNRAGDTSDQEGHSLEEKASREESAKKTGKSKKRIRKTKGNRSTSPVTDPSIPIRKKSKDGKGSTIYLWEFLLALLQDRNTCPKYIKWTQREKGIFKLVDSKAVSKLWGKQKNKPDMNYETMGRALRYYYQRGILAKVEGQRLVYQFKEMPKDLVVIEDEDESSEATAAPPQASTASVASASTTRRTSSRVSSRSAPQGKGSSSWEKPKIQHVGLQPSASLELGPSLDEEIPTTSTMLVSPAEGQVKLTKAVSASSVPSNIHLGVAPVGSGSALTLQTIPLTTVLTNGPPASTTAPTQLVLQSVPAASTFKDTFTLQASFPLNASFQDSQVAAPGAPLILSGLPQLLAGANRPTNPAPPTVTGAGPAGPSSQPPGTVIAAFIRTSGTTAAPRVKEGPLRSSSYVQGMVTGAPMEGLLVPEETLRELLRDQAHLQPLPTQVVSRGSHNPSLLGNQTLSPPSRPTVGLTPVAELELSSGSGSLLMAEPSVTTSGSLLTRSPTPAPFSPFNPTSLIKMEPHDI
Procedure, shortened: as §1

ETS2 = target: T10, ETS2 (Homo sapiens, UniProt P15036 1-469); conditions: protein: recombinant; tags: N-terminal GST; dsDNA, one strand shown
T10 sequence: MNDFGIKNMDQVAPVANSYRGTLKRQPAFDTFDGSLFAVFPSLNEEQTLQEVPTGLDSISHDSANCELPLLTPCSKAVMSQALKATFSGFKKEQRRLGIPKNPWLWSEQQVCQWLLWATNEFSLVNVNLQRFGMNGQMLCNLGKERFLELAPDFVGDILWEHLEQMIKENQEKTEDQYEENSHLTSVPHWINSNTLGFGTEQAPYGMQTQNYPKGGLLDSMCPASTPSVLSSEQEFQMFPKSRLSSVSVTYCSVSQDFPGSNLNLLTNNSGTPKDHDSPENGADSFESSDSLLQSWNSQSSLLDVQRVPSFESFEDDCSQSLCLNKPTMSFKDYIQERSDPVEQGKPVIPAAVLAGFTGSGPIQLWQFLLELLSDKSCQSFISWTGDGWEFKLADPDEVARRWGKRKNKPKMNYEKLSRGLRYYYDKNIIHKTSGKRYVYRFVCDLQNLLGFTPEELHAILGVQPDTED
Procedure, shortened: as §1

## GATGGA
HSF1
  binding signal: 1.1 fold enrichment (6-mer frequency, TF over GST control)
SPIC
  binding signal: 1.22 fold enrichment (6-mer frequency, TF over GST control)
ELK4
  binding signal: 1.04 fold enrichment (6-mer frequency, TF over GST control)
ETV2
  binding signal: 1.02 fold enrichment (6-mer frequency, TF over GST control)

## AGTATA
ELK1
  binding signal: 1.05 fold enrichment (6-mer frequency, TF over GST control)
ERG
  binding signal: 1 fold enrichment (6-mer frequency, TF over GST control)
SPI1
  binding signal: 1.04 fold enrichment (6-mer frequency, TF over GST control)
HSF1
  binding signal: 1.01 fold enrichment (6-mer frequency, TF over GST control)
SPIC
  binding signal: 1.07 fold enrichment (6-mer frequency, TF over GST control)
ELK4
  binding signal: 1.03 fold enrichment (6-mer frequency, TF over GST control)
ETV2
  binding signal: 1.06 fold enrichment (6-mer frequency, TF over GST control)
CRX
  binding signal: 1.07 fold enrichment (6-mer frequency, TF over GST control)
ERF
  binding signal: 1.01 fold enrichment (6-mer frequency, TF over GST control)
ETV3L
  binding signal: 1.02 fold enrichment (6-mer frequency, TF over GST control)
ELF5
  binding signal: 1.03 fold enrichment (6-mer frequency, TF over GST control)
ETV3
  binding signal: 1 fold enrichment (6-mer frequency, TF over GST control)
ETV6
  binding signal: 1.06 fold enrichment (6-mer frequency, TF over GST control)

## GCCAGA
HSF1
  binding signal: 1.02 fold enrichment (6-mer frequency, TF over GST control)

## AGAAGG
HSF1
  binding signal: 1.28 fold enrichment (6-mer frequency, TF over GST control)

## TACCAG
HSF1
  binding signal: 1.22 fold enrichment (6-mer frequency, TF over GST control)

## ACGAGA
HSF1
  binding signal: 1.14 fold enrichment (6-mer frequency, TF over GST control)

## ATCGAG
HSF1
  binding signal: 1.49 fold enrichment (6-mer frequency, TF over GST control)

## TGAAAG
ELF1
  binding signal: 1.05 fold enrichment (6-mer frequency, TF over GST control)
SPI1
  binding signal: 1.05 fold enrichment (6-mer frequency, TF over GST control)
SPIB
  binding signal: 1.04 fold enrichment (6-mer frequency, TF over GST control)
HSF1
  binding signal: 1.08 fold enrichment (6-mer frequency, TF over GST control)
SPIC
  binding signal: 1.01 fold enrichment (6-mer frequency, TF over GST control)
ELF4
  binding signal: 1.01 fold enrichment (6-mer frequency, TF over GST control)
ELK4
  binding signal: 1.06 fold enrichment (6-mer frequency, TF over GST control)
ETV3L
  binding signal: 1.04 fold enrichment (6-mer frequency, TF over GST control)
ETS2
  binding signal: 1.01 fold enrichment (6-mer frequency, TF over GST control)
